Screening results as filed in PubChem BioAssay.
TGFb SMAD3 inh: inhibitors of TGF-b signaling | HepG2 CAGA-GFP TGF-b/SMAD3 reporter, GFP fluorescence, 18 h; TGF-beta stimulated, 500 pg/mL final | Potency, µM (doses to about 46.1 µM), without a hit: top-dose activity, negative = inhibition, usual class: inhibitors | 410,000 compounds, 1.2% hits | AID 588855; further: potency means the concentration at half of the fitted maximal effect; on the % scale 0 is the no-effect control and ±100 the full control effect; nearly all actives have a fitted effect of over 65% in size
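Smad-responsive CAGA-GFP expression was quantified in HEPG2 cells exposed to compounds and 500 pg/mL final TGF-beta for 18 h at 37 degrees C; unstimulated wells defined full inhibition.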
HepG2 viability: kills HepG2 cells in TGF-b inhibitor counter-screen; HepG2 CAGA-GFP viability, ATP luminescence, 18 h; Potency, µM (top dose mostly 46.1 µM), for inactives: top-dose activity change, negative = cytotoxicity, actives largely listed as cytotoxic; 410,000 compounds, 0.76% hits; AID 588856; further: potency means the concentration at half of the fitted maximal effect
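HepG2 CAGA-GFP cells (1000/well, DMEM with 1% FBS) received compound, then TGF-beta at 500 pg/mL final, and were incubated 18 hours at 37 degrees C. Viability was read by CellTiter-Glo luminescence. Media-only wells were set as complete cell-killing and DMSO as no toxicity.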
HT1080-NT tox: kills 2HG-producing HT-1080-NT fibrosarcoma cells; HT-1080-NT fibrosarcoma viability, CellTiter-Glo ATP luminescence, 48 h; Potency, µM (highest dose often 46.1 µM), inactives show at the top dose activity, negative = less viability, usual class: cytotoxic; 360,000 compounds, 1.6% hits; AID 686970;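 further: NT is the 2HG producing partner of a matched IDH1 knockdown line; potency means the concentration at half of the fitted maximal effect; 0% = DMSO-treated cells and -100% = media-only wells without cells; nearly all actives have a fitted effect of over 55% in size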
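Luminescent CellTiter-Glo readout after 48 hours of compound exposure at 37 degrees C defined viability of HT-1080-NT cells. Activity was normalized to DMSO wells and cell-free media wells; concentration-response curves were fitted and assigned curve classes.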
IL-1B inflam inh: blocks inflammasome-driven IL-1 beta release; THP-1 LPS/ATP IL-1B secretion, AlphaLISA, 16 h; hits give low values; activity change, % at 57.5 µM; 360,000 compounds, 4.7% hits; in the data active means activity change below about -50%; inconclusive means mostly about -30% to -49%; further: on the % scale 0 is the no-effect control and ±100 the full control effect
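Secreted IL-1B measured by AlphaLISA bead assay after 16 h compound exposure of THP-1 cells; compounds (final up to 57.5 uM) added 1 h before LPS (250 ng/mL) and ATP (1.25 mM) stimulation; lower signal means less secretion.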
Giardia killer: Giardia lamblia killing; Giardia lamblia trophozoite viability; activity change, % at 7.66 µM, hits read low; 340,000 compounds, 0.15% hits; AID 540267; in the data active means activity change below about -80%; inconclusive means between about -30% and that limit;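 further: parasites exposed to compound for two days anaerobically before the ATP read; on the % scale 0 is the no-effect control and ±100 the full control effect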
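Trophozoite viability was measured as ATP-dependent luminescence, read 15-30 min after reagent addition. Before that, parasites at 100 cells/well were exposed to compounds for 48 h, anaerobically, at 37 deg C.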
HT1080 IDH1KD tx: kills HT-1080 cells with IDH1 knockdown; AID 686971; HT-1080 IDH1 knockdown viability, ATP luminescence, 48 h; Potency, µM (top dose mostly 46.1 µM), without a hit: at the top dose activity, negative = toxicity, hits mostly cytotoxic; 360,000 compounds, 2% hits;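 further: potency means the concentration at half of the fitted maximal effect; 0% = DMSO wells and -100% = cell-free medium wells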
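After a 2 h attachment period, IDH1KD HT-1080 cells took pin-transferred compound for 48 h at 37 °C; ATP-based luminescence after 10 min room-temperature reagent incubation reported viability.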
* hit, by the source's call. Only some compounds are listed: those with a hit (about 6.5% of all), similar ones and a draw of the others. Unless noted, the call rests on the fitted dose curve; in most records, active means well fitted curve in the direction sought with a large enough effect; inconclusive means small, poorly fitted or top-dose-only effect, or another doubt; inactive means no such curve, though single readings can be large; an effect the other way counts as inactive or inconclusive.

`O=C1N=C(N2CCOCC2)S/C1=C/c1ccc(-c2ccc(F)cc2)o1` gave TGFb SMAD3 inh 13%, HepG2 viability -37%, HT1080-NT tox -29%, IL-1B inflam inh -23, Giardia killer 4 and HT1080 IDH1KD tx inconclusive.
`CCOC(=O)c1ccc(NC(=O)NC2=NCCS2)cc1` gave TGFb SMAD3 inh -7%, HepG2 viability -18%, HT1080-NT tox 2.6µM*, IL-1B inflam inh 40 and HT1080 IDH1KD tx 2.3µM*.
Screening CC1=Nc2ccccc2N=C(NC(=O)c2ccccc2)C1c1ccc(Cl)cc1 (configuration not stated) returned TGFb SMAD3 inh inconclusive, HepG2 viability -8%, HT1080-NT tox -24%, IL-1B inflam inh -58*, Giardia killer 10 and HT1080 IDH1KD tx -12%.
Screening Clc1ccc2c(N/N=C/c3cccc(Br)c3)ccnc2c1 returned TGFb SMAD3 inh -47%, HepG2 viability -59%, HT1080-NT tox inconclusive, IL-1B inflam inh -99*, Giardia killer inconclusive and HT1080 IDH1KD tx inconclusive.
`OC1(CNCc2cn[nH]c2-c2cc3ccccc3o2)CCCCC1` gave TGFb SMAD3 inh -15%, HepG2 viability -18%, HT1080-NT tox -17%, IL-1B inflam inh -91*, Giardia killer -5 and HT1080 IDH1KD tx inconclusive.
For CCOc1ccc(-n2c(-c3ccc(Cl)cc3)c[n+]3c2SCC3)cc1 the results were TGFb SMAD3 inh 0%, HepG2 viability -28%, HT1080-NT tox -10%, IL-1B inflam inh -86*, Giardia killer 12 and HT1080 IDH1KD tx 23µM*.
O=C(/C(=C/O)N=Nc1ccccc1)c1ccco1 was read as TGFb SMAD3 inh -12%, HepG2 viability -4%, HT1080-NT tox -3%, IL-1B inflam inh -16, Giardia killer 6 and HT1080 IDH1KD tx -23%.
Screening Cc1ccc(C(=O)Nc2ccccc2Cl)cc1 returned TGFb SMAD3 inh -2%, HepG2 viability -25%, HT1080-NT tox -2%, IL-1B inflam inh 3, Giardia killer 10 and HT1080 IDH1KD tx -6%.
`O=C(NCc1ccc(Cl)c(Cl)c1)c1cc(C2CCCCN2C(=O)C2CCCCC2)on1` (configuration not stated) gave TGFb SMAD3 inh -29%, HepG2 viability -6%, HT1080-NT tox -14%, IL-1B inflam inh -27 and HT1080 IDH1KD tx -23%.
Screening Cc1ccc(-c2ccc(CN3C(C)C(=O)N(Cc4cn(CCC5OCCO5)nn4)CCS3(=O)=O)cc2)cc1 (configuration not stated) returned TGFb SMAD3 inh 0%, HepG2 viability -19%, HT1080-NT tox -7%, IL-1B inflam inh -11 and HT1080 IDH1KD tx -5%.
`Cc1ccc(NCC(=O)c2ccccc2)cc1Cl` gave TGFb SMAD3 inh -4%, HepG2 viability -16%, HT1080-NT tox -2%, IL-1B inflam inh inconclusive, Giardia killer -20 and HT1080 IDH1KD tx 0%.
O=C(CSc1ncnc2sc3c(c12)CCCCC3)NCc1ccco1 was read as TGFb SMAD3 inh inconclusive, HepG2 viability -2%, HT1080-NT tox inconclusive, IL-1B inflam inh 0, Giardia killer 6 and HT1080 IDH1KD tx 16µM*.
Screening Cc1[nH]c(=O)[nH]c(=O)c1S(=O)(=O)N1CCN(c2ccccc2F)CC1 returned TGFb SMAD3 inh -4%, HepG2 viability -2%, HT1080-NT tox 1%, IL-1B inflam inh 2, Giardia killer -3 and HT1080 IDH1KD tx 5%.
`O=C(Nc1cccc([N+](=O)[O-])c1)c1ccncc1` gave TGFb SMAD3 inh inconclusive, HepG2 viability -10%, HT1080-NT tox 22%, IL-1B inflam inh 22, Giardia killer -7 and HT1080 IDH1KD tx 20%.
Screening Cc1cccc(Nc2nc(-c3ccccc3)c(C(=O)Nc3cccnc3)s2)c1 returned TGFb SMAD3 inh inconclusive, HepG2 viability 0%, HT1080-NT tox inconclusive, IL-1B inflam inh -61*, Giardia killer -9 and HT1080 IDH1KD tx inconclusive.
O=C(N/N=C/c1ccc2c(c1)OCO2)C(=O)Nc1ccccc1 was read as TGFb SMAD3 inh 0%, HepG2 viability 1%, HT1080-NT tox 0%, IL-1B inflam inh -9, Giardia killer -4 and HT1080 IDH1KD tx 12%.
`CC(=O)Nc1cc2cc(NS(=O)(=O)c3ccc(Cl)cc3)ccc2oc1=O` gave TGFb SMAD3 inh 4%, HepG2 viability 0.2µM*, HT1080-NT tox 0%, IL-1B inflam inh -5, Giardia killer 20 and HT1080 IDH1KD tx -8%.
`O=C(Nc1ccn(Cc2c(F)c(F)cc(F)c2F)n1)c1ccc(COc2ccccc2Cl)cc1` gave TGFb SMAD3 inh -13%, HepG2 viability -39%, HT1080-NT tox inconclusive, IL-1B inflam inh -21, Giardia killer -12 and HT1080 IDH1KD tx inconclusive.
`O=C(CNc1cccc2ccccc12)N/N=C/c1ccc([N+](=O)[O-])o1` gave TGFb SMAD3 inh 6.3µM*, HepG2 viability 7.9µM*, HT1080-NT tox inconclusive, IL-1B inflam inh -25, Giardia killer -96* and HT1080 IDH1KD tx inconclusive.
For Cc1ccc(-c2nnc(N3CCN(S(C)(=O)=O)CC3)c3ccccc23)cc1 the results were TGFb SMAD3 inh -17%, HepG2 viability -5%, HT1080-NT tox -2%, IL-1B inflam inh -59*, Giardia killer 4 and HT1080 IDH1KD tx 3%.
For CCn1nc(C)c(CN2CCc3c([nH]c4ccccc34)C2C(C)(C)C)c1C (configuration not stated) the results were TGFb SMAD3 inh -18%, HepG2 viability -13%, HT1080-NT tox -14%, IL-1B inflam inh -1, Giardia killer 1 and HT1080 IDH1KD tx -12%.
For CN1CCN(/N=C/c2ccc(N(c3ccccc3)c3ccccc3)cc2)CC1 the results were TGFb SMAD3 inh 2µM*, HepG2 viability 4%, HT1080-NT tox -13%, IL-1B inflam inh -51*, Giardia killer 0 and HT1080 IDH1KD tx -5%.
For COC(=O)C1=C(C)NC2=C(C(=O)CCC2)C1c1cn(Cc2ccc(Br)cc2)nc1-c1ccccc1 (configuration not stated) the results were TGFb SMAD3 inh -5%, HepG2 viability -3%, HT1080-NT tox -29%, IL-1B inflam inh -62*, Giardia killer 4 and HT1080 IDH1KD tx inconclusive.
O=c1[nH]c(CN2CCN(c3ccc(O)cc3)CC2)nc2scc(-c3ccc(Cl)cc3)c12 was read as TGFb SMAD3 inh inconclusive, HepG2 viability 1%, HT1080-NT tox inconclusive, IL-1B inflam inh 0, Giardia killer 1 and HT1080 IDH1KD tx 21µM*.
For CC(=O)NC(c1ccccc1)c1cccnc1 (configuration not stated) the results were TGFb SMAD3 inh -4%, HepG2 viability -14%, HT1080-NT tox 0%, IL-1B inflam inh -23, Giardia killer 19 and HT1080 IDH1KD tx -3%.
Screening O=C(CN1C(=O)/C(=C\c2cccc(Br)c2)Oc2ccccc21)NCCCN1CCOCC1 returned TGFb SMAD3 inh 12%, HepG2 viability -25%, HT1080-NT tox 8%, IL-1B inflam inh -52*, Giardia killer 16 and HT1080 IDH1KD tx -24%.
